The record followed here is PubChem BioAssay (EPA / NIEHS).

Assay [1] is described as follows: Tanguay_ZF_120hpf_MORT_legacy: (Legacy) Oregon State University Tanguay Lab 120 Hour Post-fertilization zebrafish Assay for Mortality (AID 2283633). Summed up: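 5D WT zebrafish, chorion removed 4 hpf; 1 embryo/well from 6 hpf; static exposure to 120 hpf, 28C, dark, sealed. Final DMSO 0.64%. Readout: binary mortality, brightfield, 24 + 120 hpf; DMSO as negative control.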

Assay [2] is described as follows: Tanguay_ZF_120hpf_YSE_legacy: (Legacy) Oregon State University Tanguay Lab 120 Hour Post-fertilization zebrafish Assay for Yolk Sac Edema (AID 2283634).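 As to AC50: actives raise the incidence of yolk sac edema above the DMSO baseline.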 Summed up: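 Dechorionate (pronase, 4 hpf) → place one 6 hpf embryo per well → static compound exposure, sealed and foil-covered, 28C, to 120 hpf → record yolk sac edema as present or absent. Final DMSO 0.64%.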

Assay [3] is described as follows: Tanguay_ZF_120hpf_AXIS_legacy: (Legacy) Oregon State University Tanguay Lab 120 Hour Post-fertilization zebrafish Assay for Body Axis Malformation (AID 2283635).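 As to AC50: potency for an increased fraction of larvae scored with body axis malformation.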 Put shortly: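 Chorion is removed with pronase at 4 hpf, then single 6 hpf embryos are dosed (final DMSO 0.64%) and held statically at 28C in sealed, foil-covered plates. At 120 hpf body axis malformation is recorded as present or absent.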

A short description of assay [4]: Tanguay_ZF_120hpf_EYE_legacy: (Legacy) Oregon State University Tanguay Lab 120 Hour Post-fertilization zebrafish Assay for Eye Malformation (AID 2283636). Summed up: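 Static waterborne exposure of dechorionated zebrafish embryos (strain Tropical 5D), 6 to 120 hpf, sealed plates at 28C, 0.64% DMSO vehicle. Eye malformation is scored as a binary endpoint, with gain of signal analysed relative to DMSO.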

Assay [5] is described as follows: Tanguay_ZF_120hpf_SNOU_legacy: (Legacy) Oregon State University Tanguay Lab 120 Hour Post-fertilization zebrafish Assay for Snout Malformation (AID 2283637). Put shortly: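 Dechorionated zebrafish, individually housed from 6 hpf in covered, sealed wells at 28C with 0.64% DMSO vehicle, were examined at 120 hpf for snout malformation. Responses were binary and analysed positive-direction relative to DMSO.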

A short description of assay [6]: Tanguay_ZF_120hpf_JAW_legacy: (Legacy) Oregon State University Tanguay Lab 120 Hour Post-fertilization zebrafish Assay for Jaw Malformation (AID 2283638).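 As to AC50: active means more embryos with jaw malformation than DMSO controls.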 Put shortly:
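Steps: dechorionate 4 hpf embryos (pronase); plate 1/well at 6 hpf; add test chemical, 0.64% DMSO final; seal, cover, hold at 28C statically to 120 hpf; score jaw defect presence/absence microscopically. Dead embryos not scored.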

Assay [7] can be described thus: Tanguay_ZF_120hpf_OTIC_legacy: (Legacy) Oregon State University Tanguay Lab 120 Hour Post-fertilization zebrafish Assay for Otic Vesicle Malformation (AID 2283639). Put shortly:
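Brightfield scoring at 120 hpf, binary present/absent; DMSO negative control, 5uM trimethyltin chloride positive control. Static exposure at 28C, final DMSO 0.64% (vol/vol). Dead embryos not scored for malformation.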

The nature of assay [8]: Tanguay_ZF_120hpf_PE_legacy: (Legacy) Oregon State University Tanguay Lab 120 Hour Post-fertilization zebrafish Assay for Pericardial Edema (AID 2283640).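 As to AC50: potency for increased incidence of pericardial edema versus DMSO baseline.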 Summed up:
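Embryos from wild-type 5D adults were staged, then dosed in 0.64% DMSO. They were kept sealed in the dark at 28C until 120 hpf. Pericardial edema was then recorded as present or absent.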

Assay [9] can be described thus: Tanguay_ZF_120hpf_BRAI_legacy: (Legacy) Oregon State University Tanguay Lab 120 Hour Post-fertilization zebrafish Assay for Brain Malformation (AID 2283641). Summed up:
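Wild-type 5D larvae, static waterborne exposure to 120 hpf, 28C, 0.64% v/v DMSO. Brightfield scoring of brain defects, binary; dead embryos excluded. Positive ctrl 5uM trimethyltin chloride.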

Assay [10] is described as follows: Tanguay_ZF_120hpf_SOMI_legacy: (Legacy) Oregon State University Tanguay Lab 120 Hour Post-fertilization zebrafish Assay for Somite Malformation (AID 2283647). Summed up: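 Read-out: presence or absence of somite malformation in 120 hpf larvae, gain-of-signal relative to DMSO baseline. Embryos lacked chorion (pronase, 4 hpf) and were exposed statically from 6 hpf at 28C; dead larvae not scored.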

Assay [11] can be described thus: Tanguay_ZF_120hpf_PFIN_legacy: (Legacy) Oregon State University Tanguay Lab 120 Hour Post-fertilization zebrafish Assay for Pectoral Fin Malformation (AID 2283648).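 Also: each larva judged yes or no for fin defect by brightfield with dead larvae skipped.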 Put shortly:
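Scoring of pectoral fin malformation was binary, made at 120 hpf on larvae exposed statically from 6 hpf after enzymatic chorion removal. Activity was fitted upward relative to DMSO controls at 0.64% (vol/vol).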

Assay [12] is described as follows: Tanguay_ZF_120hpf_CFIN_legacy: (Legacy) Oregon State University Tanguay Lab 120 Hour Post-fertilization zebrafish Assay for Caudal Fin Malformation (AID 2283649). Summed up: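 Binary presence or absence of caudal fin malformation at 120 hpf, read by brightfield microscopy, with DMSO as baseline. Larvae came from 5D wild-type embryos exposed statically from 6 hpf at 28C after pronase dechorionation.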

Assay [13] can be described thus: TOX21_p53_BLA_p3_viability: Viability Assessment in the Tox21 HCT-116 p53 Agonism Beta-lactamase Assay, Phase 3 (AID 2283593).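 Also: cells exposed to compound for 16 h before reading.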 Put shortly:
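HCT-116 cells (4000/well) rested 5 h at 37C, then got DMSO compounds by pin tool (217-fold dilution) for 16 h at 37C, 5% CO2. After the bla read, CellTiter-Glo was added and luminescence read at 30 min, room temperature.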

Assay [14] addresses Cellular tumor antigen p53 (Homo sapiens) (UniProt P04637). In words: TOX21_p53_BLA_p3_ratio: Tox21 HCT-116 p53 Agonism Beta-lactamase Assay, Ratio, Phase 3 (AID 2283596). Summed up: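 Cells were seeded at 4000/well, rested 5 h at 37C, then dosed with DMSO compound solutions (217-fold dilution) for 16 h. CCF4-AM substrate was loaded for 2 h at room temperature, and the 460/530 nm emission ratio was fitted for gain of signal versus DMSO.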

The nature of assay [15]: TOX21_p53_BLA_p4_viability: Viability Assessment in the Tox21 HCT-116 p53 Agonism Beta-lactamase Assay, Phase 4 (AID 2283597).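 Also: hits lower the luminescence signal meaning cytotoxicity.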 Summed up: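 Readout: ATP luminescence (CellTiter-Glo), measured 30 min after reagent addition at RT. The reagent followed a 2 h CCF4-AM incubation, and the cells had been exposed to compound for 16 h at 37C.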
Assay [16] in a line: TOX21_p53_BLA_p5_viability: Viability Assessment in the Tox21 HCT-116 p53 Agonism Beta-lactamase Assay, Phase 5 (AID 2283600). Summed up: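 Workflow: seed 4000 cells per well, wait 5 h, add compounds (DMSO, 217-fold dilution), incubate 16 h, load CCF4-AM 2 h, add CellTiter-Glo, read luminescence after 30 min.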
The target of assay [17] is Cellular tumor antigen p53 (Homo sapiens) (UniProt P04637). Description: TOX21_p53_BLA_p4_ratio: Tox21 HCT-116 p53 Agonism Beta-lactamase Assay, Ratio, Phase 4 (AID 2283601). Summed up: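 HCT116 cells carrying an inducible beta-lactamase reporter were plated at 4000 cells/well, rested 5 h, then exposed to compounds in DMSO (217-fold dilution) for 16 h at 37C. CCF4-AM substrate was loaded 2 h at room temperature; 460/530 nm emission ratio scored gain-of-signal versus DMSO.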

A short description of assay [18]: Tanguay_ZF_120hpf_PIG_legacy: (Legacy) Oregon State University Tanguay Lab 120 Hour Post-fertilization zebrafish Assay for Pigmentation Malformation (AID 2283650). Put shortly:
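Endpoint is incidence of abnormal pigmentation at 120 hpf in dechorionated 5D zebrafish exposed singly from 6 hpf at 28C, DMSO vehicle at 0.64%. Embryos dying by 24 or 120 hpf are excluded from scoring.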

A short description of assay [19]: Tanguay_ZF_120hpf_CIRC_legacy: (Legacy) Oregon State University Tanguay Lab 120 Hour Post-fertilization zebrafish Assay for Circulatory Malformation (AID 2283651). Put shortly:
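Static exposure, 6–120 hpf, 28C, sealed and dark; one dechorionated 5D embryo/well; DMSO 0.64% v/v final. Binary circulation endpoint by brightfield; dead embryos not scored.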

Assay [20] concerns the target Cellular tumor antigen p53 (Homo sapiens) (UniProt P04637). Description: TOX21_p53_BLA_p5_ratio: Tox21 HCT-116 p53 Agonism Beta-lactamase Assay, Ratio, Phase 5 (AID 2283599). Summed up: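 HCT-116 cells carrying a p53-inducible beta-lactamase reporter were seeded at 4000 cells/well and dosed after 5 h with compound in DMSO (217-fold dilution). After 16 h at 37C, CCF4-AM substrate was added for 2 h, and the 460/530 nm emission ratio was scored as gain-of-signal versus DMSO.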

Inconclusive results are not listed. Activity calls are given as the source filed them. The calls were made as follows: active = hit-call score of the fitted dose curve at least 0.9, where 1 is the maximum; inconclusive = response in the unintended direction; inactive = score below 0.9.

Chain of Cellular tumor antigen p53 (Homo sapiens) (P04637 whole entry, looked up): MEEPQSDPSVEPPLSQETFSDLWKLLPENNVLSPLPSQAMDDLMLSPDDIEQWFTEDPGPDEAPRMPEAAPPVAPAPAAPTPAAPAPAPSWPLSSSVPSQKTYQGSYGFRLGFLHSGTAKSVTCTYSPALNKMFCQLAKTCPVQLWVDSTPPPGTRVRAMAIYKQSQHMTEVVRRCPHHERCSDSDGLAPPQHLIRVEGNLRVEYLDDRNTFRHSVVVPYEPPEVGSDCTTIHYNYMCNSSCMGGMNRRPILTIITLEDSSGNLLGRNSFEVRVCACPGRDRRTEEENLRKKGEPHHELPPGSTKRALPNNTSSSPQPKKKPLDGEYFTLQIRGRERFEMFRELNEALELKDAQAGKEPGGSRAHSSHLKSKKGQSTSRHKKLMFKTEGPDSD

Consider `CCC(C)(CC)c1cc(NC(=O)c2c(OC)cccc2OC)on1`, for which the result in assay [1], in assay [2], in assay [3], in assay [4], in assay [5] and in [6] was inactive. The outcome in assay [7], in assay [8], in assay [9], in assay [10], in assay [11] and in assay [12] was inactive.
As for `C[C@]12CCC(=O)C=C1CC[C@@H]1[C@@H]2CC[C@]2(C)C(=O)CC[C@@H]12`, the result in assay [13], in assay [14], in assay [15], in assay [16], in assay [17] and in [19] was inactive. In addition, the AC50 was 36.2 µM (active) in assay [2]; 40.2 µM (active) in assay [3]; 45.5 µM (active) in assay [4]; 37.7 µM (active) in assay [5]; 38.3 µM (active) in assay [6]; 36.3 µM (active) in assay [8]. Also, the AC50 in [9] was 49.8 µM (active); in assay [11], 35.1 µM (active); in assay [12] it was 40.4 µM (active); in assay [18], 43.9 µM (active).
For `CC1=C2C[C@H]3[C@@H](CC=C4C[C@@H](O)CC[C@@]43C)[C@@H]2CC[C@]12O[C@@H]1C[C@H](C)CN[C@H]1[C@H]2C`, the compound was called inactive in assay [13], in assay [14], in assay [20], in [16], in [17] and in assay [4]. The compound was classed as inactive in assay [7], in assay [9] and in [19]. Also, the AC50 in assay [2] is 17.2 µM (active); in [3], 0.33 µM (active); in [5], 21 µM (active); in [6], 25.9 µM (active); in assay [8], 20.2 µM (active); in [11], 21.8 µM (active). The AC50 is 16.6 µM (active) in assay [12] and 20 µM (active) in [18].
As to `Oc1ccc(Cl)cc1Cl`, the compound was classed as inactive in assay [13], in assay [14], in assay [15], in assay [16], in assay [17] and in [3]. Besides, the compound was called inactive in [4], in assay [5], in [6], in [7], in [8] and in assay [11]. Moreover, the compound was called inactive in assay [12] and in assay [18].
Consider `CCNc1nc(NC(C)C)nc(SC)n1`, for which the outcome in assay [1], in assay [2], in [3], in assay [4], in assay [5] and in assay [6] was inactive. Moreover, the call in assay [7], in [8], in [9], in assay [11], in assay [12] and in assay [18] was inactive. Moreover, the result in assay [19] was inactive.
Turning to `Clc1ccc(C(Cl)(Cl)Cl)cc1`, the result in assay [13], in assay [14], in assay [17], in assay [1], in assay [2] and in [3] was inactive. Moreover, the compound was classed as inactive in assay [4], in assay [6], in assay [8] and in assay [18].
`O=S(=O)(O)C(F)(F)C(F)(F)C(F)(F)C(F)(F)F`: the result in assay [13], in assay [14], in [15], in [16], in assay [17] and in [3] was inactive. Further, the compound was called inactive in assay [4], in assay [5], in assay [6] and in assay [18].
As for `O=C(O)C(F)(F)C(F)(F)C(F)(F)C(F)(F)C(F)(F)F`, the outcome in [14], in assay [20], in assay [17], in assay [2], in [3] and in assay [4] was inactive. Also, the outcome in assay [5], in assay [6], in assay [7], in assay [8], in assay [9] and in assay [11] was inactive. Besides, the compound was classed as inactive in assay [12], in [18] and in assay [19].
Regarding `CC(C)(O)C(=O)Nc1ccc([N+](=O)[O-])c(C(F)(F)F)c1`, the result in assay [13], in [14], in [15], in assay [16], in assay [17] and in assay [2] was inactive. Further, the compound was called inactive in assay [9], in assay [11], in assay [18] and in [19]. Moreover, the AC50 in assay [3] was 6.35 µM (active); in [4], 21.7 µM (active); in assay [5], 7.43 µM (active); in assay [6], 23.1 µM (active); in assay [8] it was 23.2 µM (active).
